According to PubChem BioAssay (NCI):
The panel holds about 79,000 compounds, 15% with a hit somewhere; the sample as a whole holds those more often. Unmarked numbers belong to inactive results. Active and inactive are the calls of the source. Cut-off read from the data, not from the text of the source: active = growth inhibition above about 70%; inactive = the rest.

How the values were obtained:
[1] = NCI Yeast Anticancer Drug Screen. Data for the rad50 strain (AID 155);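 note: 0% = growth of vehicle-only cultures of the same strain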; conditions: S. cerevisiae rad50 strain growth inhibition, stronger effect = higher value
Summary of the method: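 Cells are treated with compound, grown, and their growth is then scored against vehicle-only cultures of the same repair-deficient yeast strain.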

[2] = NCI Yeast Anticancer Drug Screen. Data for the mec2-1 strain (AID 157); conditions: S. cerevisiae mec2-1 strain, stronger effect = higher value
Summary of the method: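 Each compound was tested on mec2-1 yeast, a strain altered in DNA damage repair or cell cycle control. Growth inhibition is reported relative to vehicle.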

[3] = NCI Yeast Anticancer Drug Screen. Data for the sgs1 mgt1 strain (AID 161);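 note: 0% = growth of cultures given vehicle only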; conditions: S. cerevisiae sgs1 mgt1 strain, stronger effect = higher value
Summary of the method: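 Mutant yeast exposed to compound; growth scored against vehicle-only wells.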

[4] = NCI Yeast Anticancer Drug Screen. Data for the cln2 rad14 strain (AID 165);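 note: 0% = growth equal to vehicle treated cultures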; conditions: S. cerevisiae cln2 rad14 strain, stronger effect = higher value
Summary of the method: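 Test compounds were added to cln2 rad14 yeast cultures; inhibition of growth was then determined by comparison with vehicle treatment.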

[5] = NCI Yeast Anticancer Drug Screen. Data for the bub3 strain (AID 167); conditions: S. cerevisiae bub3 mutant strain, stronger effect = higher value
Summary of the method: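 Part of a panel of yeast mutants defective in DNA damage repair or cell cycle regulation. Each strain is grown with compound, and inhibition is calculated relative to solvent-treated cultures.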

[6] = NCI Yeast Anticancer Drug Screen. Data for the mlh1 rad18 strain (AID 175); conditions: S. cerevisiae mlh1 rad18 strain growth inhibition, stronger effect = higher value
Summary of the method: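 Inhibition values reflect reduced growth of mutant yeast versus vehicle-treated controls following compound exposure; the mutations affect DNA damage repair.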

[7] = at 5.0 µM (retest, dose inferred, filed as 0.5)
[8] = at 50.0 µM (retest, dose inferred, filed as 5.0)

| Compound | growth inhibition [1, 7] | growth inhibition [1, 8] | growth inhibition ([1]; at 50.0 µM) | growth inhibition [2, 7] | growth inhibition [2, 8] | growth inhibition ([2]; at 50.0 µM) | growth inhibition [3, 7] | growth inhibition [3, 8] | growth inhibition ([3]; at 50.0 µM) | growth inhibition [4, 7] | growth inhibition [4, 8] | growth inhibition ([4]; at 50.0 µM) | growth inhibition [5, 7] | growth inhibition [5, 8] | growth inhibition ([5]; at 50.0 µM) | growth inhibition [6, 7] | growth inhibition [6, 8] | growth inhibition ([6]; at 50.0 µM) |
| --- | --- | --- | --- | --- | --- | --- | --- | --- | --- | --- | --- | --- | --- | --- | --- | --- | --- | --- |
| Oc1ccc(C2CCCCC2)c(O)c1 | -2% | 42% | 75.5% (active) | 2% | 53% | 61.4% | 7% | 37% | 66% | 30% | 45% | 65.8% | 7% | 66% | 67.3% | 2% | 72% (active) | 65.8% |
| COc1c(I)cc(I)c(O)c1I | 6% | 39% | 94.4% (active) | 10% | 80% (active) | 93.8% (active) | 7% | 64% | 91% (active) | 10% | 36% | 88.1% (active) | 3% | 36% | 69.9% | 9% | 77% (active) | 94.2% (active) |
| O=C(COc1ccc(Cl)c(Cl)c1)Nc1ccc[n+](Cc2ccc(Cl)c(Cl)c2)c1 | -15% | 99% (active) | 99.6% (active) | 1% | 100% (active) | 99.5% (active) | 13% | 99% (active) | 99.5% (active) | 2% | 99% (active) | 99.2% (active) | 2% | 99% (active) | 99.3% (active) | 39% | 99% (active) | 98.8% (active) |
| CC(=O)c1ccc(Cl)c(N=Cc2cc(Br)ccc2O)c1 | 55% | 77% (active) | 68.4% | 35% | 81% (active) | 70.4% (active) | 57% | 95% (active) | 67.4% | 34% | 56% | 24.4% | 52% | 98% (active) | 78.2% (active) | 64% | 96% (active) | 61.5% |
| CC1(C)NNC(=S)NN1 | 2% | 12% | 5.95% | -3% | 8% | 15.4% | 4% | 14% | 21.3% | 12% | 7% | 9.75% | 23% | 5% | 2.4% | 20% | 8% | 41.8% |
| COc1cc(C(c2cc3c(cc2OC(C)=O)OCO3)C(C(C)=O)C(C)=O)cc(OC)c1OC(C)=O (stereo not given) | 7% | 18% | 3.7% | -4% | 18% | 5% | -5% | 0% | -18.9% | -1% | 1% | -16.4% | 8% | 13% | 8.75% | 3% | 11% | -4.2% |
| CC(C)c1ccc2c(c1)CC[C@@H]1[C@](C)(CO)CCC[C@]21C | 4% | 94% (active) | 34.8% | 4% | 94% (active) | 89.8% (active) | 0% | 99% (active) | 43.2% | 2% | 96% (active) | 68.2% | -3% | 95% (active) | 89.1% (active) | -16% | 95% (active) | 97.3% (active) |
| O=C(O)C(=O)Cc1ccc(O)cc1 | -18% | -30% | 68.2% | -20% | -25% | 12.7% | -10% | -26% | 57% | -5% | 7% | 49.1% | -24% | -20% | 70.7% (active) | -48% | -69% | 61% |
| CCCCCCCCCCS(=O)(=O)Nc1ccc(C(=O)NN)cc1 | 60% | 83% (active) | 92.6% (active) | 29% | 48% | 71% (active) | 42% | 82% (active) | 89.5% (active) | 54% | 80% (active) | 91% (active) | 48% | 82% (active) | 79% (active) | 69% | 87% (active) | 92.7% (active) |
| O=C(O)C1C(C(=O)Nc2ccc3c(c2)Cc2ccccc2-3)C2(Cl)C(Cl)=C(Cl)C1(Cl)C2(Cl)Cl (stereo not given) | 31% | 99% (active) | 98.4% (active) | 27% | 99% (active) | 98.7% (active) | 47% | 99% (active) | 98.5% (active) | 31% | 99% (active) | 98.3% (active) | 14% | 99% (active) | 98.3% (active) | 46% | 99% (active) | 98.3% (active) |
| COc1cc(C2c3cc4c(cc3OC(NNc3ccccc3)C2C)OCO4)cc(OC)c1O (stereo not given) | -5% | 97% (active) | 98.2% (active) | -15% | 98% (active) | 98.7% (active) | -13% | 99% (active) | 98.4% (active) | -5% | 96% (active) | 98.6% (active) | -7% | 97% (active) | 98.7% (active) | -11% | 97% (active) | 98.3% (active) |
| CCCCCCCCCCCCCCSC(=NCC)NCC | 99% (active) | 99% (active) | 99.2% (active) | 100% (active) | 100% (active) | 99.5% (active) | 100% (active) | 100% (active) | 99.2% (active) | 99% (active) | 99% (active) | 97.4% (active) | 99% (active) | 99% (active) | 99.3% (active) | 99% (active) | 99% (active) | 99% (active) |
| CSc1ncc2c(n1)-c1ccccc1OC2NC1CC1 (stereo not given) | 24% | 22% | 71.5% (active) | 18% | 16% | 62.5% | 17% | 20% | 11.3% | 26% | 27% | -2.85% | 24% | 28% | 14.6% | 18% | 12% | -7.35% |
| COc1ccc2c(C)cc(N/N=C(\C)c3ccccn3)nc2c1 | 2% | 57% | 99.5% (active) | -3% | 51% | 99.7% (active) | 7% | 42% | 99.6% (active) | -6% | 28% | 99.5% (active) | 0% | 67% | 99.7% (active) | -2% | 57% | 99.5% (active) |
| COC(=O)c1ccc(SCCC(=O)CCl)cc1 | 23% | 99% (active) | 99.3% (active) | 25% | 99% (active) | 99.2% (active) | 24% | 99% (active) | 99% (active) | 14% | 99% (active) | 98.7% (active) | 38% | 99% (active) | 99.4% (active) | 27% | 99% (active) | 99% (active) |
| CC1=C(C(=O)Nc2ccccc2C)C(c2ccccc2F)C(C(=O)Nc2ccccc2C)=C(C)N1 | 1% | 6% | 29.6% | 3% | 8% | 41.9% | -2% | 6% | 6.6% | -2% | -6% | -23.1% | 1% | 2% | 20.2% | 1% | 8% | 47.7% |
| CC(=O)C1CCC2C3CC(F)C4(O)CC(O)CCC4(C)C3CCC12C (stereo not given) | -120% | 98% (active) | 4.1% | -3% | 99% (active) | -1% | -1% | 95% (active) | 62% | -6% | 58% | -9.95% | -4% | 33% | 85.7% (active) | -20% | 99% (active) | 32.4% |
| COC(=O)C1=C(NC(=O)Nc2ccc(Cl)cc2)OC(C)(C)C1c1ccc(Cl)cc1 (stereo not given) | 87% (active) | 88% (active) | 96.5% (active) | 94% (active) | 94% (active) | 98% (active) | 85% (active) | 92% (active) | 97.1% (active) | 80% (active) | 87% (active) | 94.8% (active) | 89% (active) | 89% (active) | 95.4% (active) | 85% (active) | 89% (active) | 96.8% (active) |
| CC12OC1C(=O)c1ccccc1C2=O (stereo not given) | 4% | 85% (active) | 88.5% (active) | 15% | 93% (active) | 92.1% (active) | 9% | 87% (active) | 89.9% (active) | 19% | 65% | 57.6% | 9% | 96% (active) | 90.9% (active) | -2% | 95% (active) | 81.6% (active) |
| O=C(O)C(O)C(O)C(OC1OC(CO)C(O)C(O)C1O)C(O)CO.[Br][Pt].[NH-]C1CCCCC1[NH-] (stereo not given) | 50% | 97% (active) | 67.8% | 65% | 88% (active) | 62.9% | 89% (active) | 99% (active) | 89.5% (active) | 24% | 72% (active) | 72% (active) | 79% (active) | 97% (active) | 83.6% (active) | 69% | 98% (active) | 56% |
